Test results published in PubChem BioAssay AID686978 (National Center for Advancing Translational Sciences (NCATS), 2013).
About 64,000 (15%) of roughly 420,000 compounds were called active. Inconclusive results (about 27%) are left out. The list is a sample of the results. A number with no mark means an inactive call. Calls come from the whole dose curve; as a rule, active = well fitted inhibition curve with a large enough effect; inconclusive = small, poorly fitted or top-dose-only effect; inactive = flat fitted curve, though single readings scatter.

Experiment: qHTS for Inhibitors of human tyrosyl-DNA phosphodiesterase 1 (TDP1): qHTS in cells in absence of CPT; note: nearly all actives have a fitted effect of over 55% in size
Settings: DT40 Tdp1-/- hTDP1 cells, no CPT, ATP luminescence, 48 h; activity change, negative = growth inhibition: at 46.2 µM (top of the series)
Summary of the method: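 A cellular qHTS used chicken DT40 cells lacking endogenous Tdp1 but carrying stably transfected human TDP1. Compounds were applied without camptothecin, and cell growth kinetics were judged by ATP-dependent luminescence after ≥48 hr.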
% is set by controls: 0 for no effect and ±100 for the full control effect; potency is the fitted concentration of half-maximal effect.

Structure (SMILES) | activity change, negative = growth inhibition | Potency
COC(=O)C1=C(c2ccccc2)c2ccccc2S(=O)(=O)N1CC(=O)Nc1ccccc1C(F)(F)F | -26.4% | 
CC(C)c1cc(Cn2c3ccccc3c(=O)n2C(C)Cn2cc(C3CC3)nn2)on1 (stereo unspecified) | 6.1% | 
CCOc1ccc(CC(=O)NC2CCN(Cc3ccccc3)CC2)cc1 | -0.44% | 
Cc1ccc(C2=Nc3c(ccc4ccccc34)C(c3ccncc3)=NN2)cc1 |  | 11.6 µM (active)
CCc1ccc(NC(=O)CS(=O)CC(=O)NCCCc2ccccc2)cc1 (stereo unspecified) | -20% | 
FC(F)(F)c1ccnc(Oc2ccc(C3=NCCS3)cc2)c1 | -5.22% | 
CCOC(=O)C1=C(O)/C(=C/c2ccc(OCC(=O)Nc3ccc(C)cc3)cc2)N=C1C | -4.71% | 
COc1ccc(NC(=S)N2CCC(NC(=O)c3cccc(F)c3)CC2)cc1 | -22.5% | 
Cc1cc(C(=O)Nc2c(C)n(C)n(-c3ccccc3)c2=O)cs1 | -6.58% | 
COC(=O)c1ccc2c(c1)S(=O)(=O)NC(=NCCCN1CCOCC1)S2 | -1.67% | 
CN(C)C(=S)Nc1ccc(Br)cc1Cl | 4.16% | 
COc1ccc(C2OC(=O)CC2C(=O)NC(C)C)cc1 (stereo unspecified) | 7.56% | 
Cc1cc(O)c(NC(=O)c2ccc(C)c([N+](=O)[O-])c2)cc1C | -20.8% | 
Cc1ccc(OCCSc2nc(-c3cccs3)nc3cc(=O)[nH]n23)cc1Cl |  | 29.1 µM (active)
O=C(N/N=C/c1ccc(Cl)c(Cl)c1)c1ccc2nc[nH]c2c1 |  | 23.1 µM (active)
COc1ccccc1CNC(=O)C1CCN(S(=O)(=O)c2ccc3c(c2)OCCO3)CC1 | -18% | 
Cc1c(C)n(Cc2ccc(Cl)cc2)c2ccc(C(=O)N3CCN(c4ccccc4F)CC3)cc12 |  | 23.1 µM (active)
CC(C)C[C@H]1CN=C(Nc2ccccc2)N1CC1CCCCC1 |  | 16.4 µM (active)
CC(=O)Nc1ccc(S(=O)(=O)NC2(C(F)(F)F)C(=O)Nc3c2c(=O)[nH]c(=O)n3Cc2ccccc2)cc1 (stereo unspecified) | -32.8% | 
COc1ccc(CNc2ncncc2-c2ccccc2C)c(OC)c1 | -21.4% | 
N/C(=N\OC(=O)Nc1ccccc1)c1ccno1 | -3.56% | 
COC(=O)c1ccc(OC)c(Cn2c(=O)n(Cc3ccccc3)c(=O)c3c2c2cc(OC)ccc2n3C)c1 | 12.5% | 
CCOC(=O)C1CCCN(C(=O)Cn2ncc3c(=O)oc4ccc(C)cc4c32)C1 (stereo unspecified) | 1.04% | 
O=C(O)c1ccc(-n2nc(-c3ccccc3)c3ccccc3c2=O)cc1 | -23.9% | 
O=C(CSC1=Nc2ccccc2C2=NC(c3ccccc3)C(=O)N12)NCC1CCCO1 (stereo unspecified) | -10.2% | 
O=C1c2ccncc2C(=O)N1C1CCCCC1 | 3.68% | 

Structure (SMILES) | activity change, negative = growth inhibition | Potency
CCn1c(C(C)NC(=O)c2ccc(C)cc2)n[nH]c1=S (stereo unspecified) | -9.48% | 
N[C@@H](Cc1ccccc1)C(=O)N1CCC(C(=O)NCC(=O)Nc2ccc(F)cc2)CC1 | -4.57% | 
Cc1ccc(C(=O)N/C(=C/c2cccnc2)C(=O)O)cc1 | 12% | 
COc1cccc(CC2(CO)CCN(Cc3cnc(-c4cccc(C)c4)nc3)CC2)c1 |  | 20.6 µM (active)
CCN(CC(=O)Nc1cc(Cl)ccc1C)C(=O)Cn1c(=O)cnc2ccccc21 | 4.61% | 
NCC(=O)c1cccc2ccc[n+]([O-])c12 | -0.678% | 
CC(C)(C)OC(=O)N1CCC(NC(=O)c2[nH]cnc2C(=O)N[C@@H](Cc2ccccc2)C(=O)OCc2ccccc2)CC1 |  | 13 µM (active)
Cc1ccccc1Nc1c([N+](=O)[O-])ccc2nonc12 | -9.27% | 
CCSc1nnc2c(n1)OC(c1ccc(OCC(=O)O)cc1)Nc1ccccc1-2 (stereo unspecified) | -18% | 
Nc1ccc(-n2nncc2-c2ccco2)cc1 | -7.69% | 
Cn1sc(=O)c2cc(S(=O)(=O)NC3CC3)ccc21 |  | 10.3 µM (active)
CCOC(=O)[C@H]1[C@H]2COc3ccc(OC)cc3[C@@H]2N2C(=O)c3ccc(F)cc3NC(=O)[C@@]12C | -17.3% | 
COc1cc(OC)c(N2CC(C(=O)Nc3cc(Cl)ccc3N3CCOCC3)CC2=O)cc1Cl (stereo unspecified) |  | 3.66 µM (active)
COc1ccc(C(=O)NNC(=S)NC(=O)c2ccccc2)cc1 |  | 16.4 µM (active)
COc1ccc2c(c1OC)C(=O)OC2Nc1nc(-c2ccccc2)cs1 (stereo unspecified) |  | 1.84 µM (active)
O=c1[nH]c(CSc2ncc(-c3ccc(F)cc3)n2Cc2ccco2)nc2ccccc12 |  | 20.6 µM (active)
O=C(C(=O)N1CCOc2ccc(CN3CCN(Cc4ccccn4)CC3)cc2C1)c1ccccc1 | -22.4% | 
Clc1ccc(Nc2ccc3ccccc3n2)cc1 | -21% | 
O=C(CC12CC3CC(CC(C3)C1)C2)NCc1ccco1 | -0.431% | 
CC(C)(C)NC(=O)NCc1ccco1 | -7.35% | 
Cc1nc(N)[nH]c(=O)c1Oc1cccc(C(F)(F)F)c1 | -2.45% | 
CCc1nc2ccc(C(=O)N(C)Cc3ccco3)cn2c1N(C)C(=O)Cc1ccccc1 | -17% | 
Cc1cccc2cc(CN(Cc3ccc4c(c3)OCO4)Cc3nnnn3C3CCCC3)c(=O)[nH]c12 |  | 16.4 µM (active)
CCCNC(=O)c1ccccc1NC(=O)CSCc1ccc(OC)cc1 | -8.44% | 
N#C/C(=C(\O)C(F)(F)F)c1nnc2n1CCCCC2 | -0.657% | 
